Among the data in PubChem BioAssay AID1903 (Southern Research Specialized Biocontainment Screening …, 2009) are inhibition values, retold here.

The whole screen tested about 310,000 compounds, of which about 1,200 (0.39%) were called active. These entries were drawn from the full list. Results with a measured potency or affinity are listed apart. A number with no mark means an inactive call. The rule behind the calls is not given here.

Chain of Large T antigen (Simian virus 40) (P03070 whole entry, looked up): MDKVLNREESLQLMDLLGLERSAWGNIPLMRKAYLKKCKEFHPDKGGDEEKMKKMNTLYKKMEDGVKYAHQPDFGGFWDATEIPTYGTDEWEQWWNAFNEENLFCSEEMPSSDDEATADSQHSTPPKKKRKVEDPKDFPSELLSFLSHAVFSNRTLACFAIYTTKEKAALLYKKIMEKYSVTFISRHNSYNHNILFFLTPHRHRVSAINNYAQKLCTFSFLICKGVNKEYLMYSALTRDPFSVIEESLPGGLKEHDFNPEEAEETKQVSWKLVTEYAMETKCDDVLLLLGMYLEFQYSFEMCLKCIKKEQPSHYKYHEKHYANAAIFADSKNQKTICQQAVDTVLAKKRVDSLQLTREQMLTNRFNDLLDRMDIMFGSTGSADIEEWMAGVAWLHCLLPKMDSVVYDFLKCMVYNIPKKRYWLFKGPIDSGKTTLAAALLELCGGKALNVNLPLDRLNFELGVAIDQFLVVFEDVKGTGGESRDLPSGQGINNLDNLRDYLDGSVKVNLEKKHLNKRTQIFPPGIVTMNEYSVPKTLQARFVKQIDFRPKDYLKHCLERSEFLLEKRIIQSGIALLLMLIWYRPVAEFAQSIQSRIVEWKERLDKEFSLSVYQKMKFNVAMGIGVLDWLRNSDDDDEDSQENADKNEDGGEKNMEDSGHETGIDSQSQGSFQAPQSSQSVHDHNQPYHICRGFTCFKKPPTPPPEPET

This experiment has as its target Large T antigen (Simian virus 40) (UniProt P03070). The experiment is described as follows: TAg ATPase/helicase activity blockers – biochemical (AID 1903). The settings on record: SV40 large T antigen ATPase/helicase inhibition assay; at 20 µM; stronger effect = higher value.
Take `O=C(COn1nnc2ccc(Cl)cc21)Nc1ccc(F)cc1`: the inhibition (as a rule, the relative decrease from the control value, in per cent) was 19.7%.
Then `COc1cc(/C=C2\N=C(C)OC2=O)cc(Cl)c1OC(C)=O`, with 13.6%.
Then `CC(=O)NC1CC2CCCC(C1)N2S(=O)(=O)c1cccc(F)c1` (configuration not stated), with 2.38%; and `COc1ccc(S(=O)(=O)Nc2cccc(-c3ccc4nncn4n3)c2)c(OC)c1`, with 12.4%; and `Brc1ccc(-c2nc3ncccn3c2NC2CCCCC2)o1`, with 12.4%.
Regarding `Cc1ccc(Nc2c(-c3ccc(C)o3)nc3ncccn23)cc1`, the inhibition is 33.8%.
The result for `Cc1ccc(-n2cc(CCCCCCCCC(=O)O)nn2)cc1` reads 8.47%; that for `COc1ccc(/C=N/NC(=O)CN2CCSCC2)c(OC)c1`, 17.5%; that for `COc1ccc(NC(=O)/C=C/C(=O)O)cc1Cl`, 4.09%.
For `COC(=O)/C=C/C(=O)Nc1cccc(C(F)(F)F)c1`, the inhibition was 17.3%.
The result for `CCCCC(=O)c1ccc(O)cc1` reads 4.42%; that for `O=C(CCCC(=O)c1ccc(O)cc1)c1ccc(O)cc1`, 9%.
The result for `COc1ccc(N2CCN(C(=O)C3COc4ccccc4O3)CC2)cc1` (configuration not stated) reads 15.2%; that for `O=C(O)CCCC(=O)N(Cc1ccccc1)Cc1ccccc1`, 8.76%.
Consider `COc1ccc(OC)c(S(=O)(=O)N2CCC(C(=O)N3CCc4ccccc4C3)CC2)c1`, for which the inhibition was -3.29%.
The result for `Cc1ccc(C(=O)Nc2nc(=O)n(C(=O)c3ccccc3Cl)s2)cc1` reads 6.99%.
The result for `CN(C)c1ccc(Nc2ccc([N+](=O)[O-])cn2)cc1` reads 32.5%.
`COc1ccc(Nc2cc(Nc3ccc(OC)cc3)ncn2)cc1`: the inhibition is 6.82%.
The result for `COc1ccc(S(=O)(=O)N2CCCN(CC(=O)Nc3ccc4c(c3)OCO4)CC2)cc1` reads -44.5%; that for `O=C(COC(=O)C1=COCCO1)NC1CCCCC1`, 4.07%; that for `COC(=O)C1=C(C)N=c2s/c(=C3\C(=O)Nc4ccccc43)c(=O)n2C1c1ccccc1` (configuration not stated), 12.3%.
Then `CCOC(=O)C1=C(C)N=c2s/c(=C3/C(=O)Nc4ccccc43)c(=O)n2C1c1ccc(C)cc1` (configuration not stated), with 24.6%; and `O=C(CCCC(=O)NCCc1ccccc1)NCCc1ccccc1`, with 3.18%.
Then `Cc1ccc(-c2noc(C3CCCN(S(=O)(=O)c4ccc5ccccc5c4)C3)n2)o1` (configuration not stated), with -0.86%; and `Cc1ccc(S(=O)(=O)N2CCCC(c3nc(-c4ccc(C)o4)no3)C2)cc1` (configuration not stated), with 6.08%.
Take `CC(C)(C)c1cc(-c2nc(N)nc(N)n2)cc(C(C)(C)C)c1`: the inhibition is 6.71%.
Then `COc1cccc(CN2CCCC(N3CCc4ccccc4C3)C2)c1O` (configuration not stated), with 11.4%; and `CC1CCN(C2=C(NS(=O)(=O)c3ccc(Cl)cc3)C(=O)c3ccccc3C2=O)CC1`, with 16.2%.
The result for `COc1ccc(NC(=O)Nc2ccc(O)c3ccccc23)cc1` reads 27.9%.
Then `COc1ccc(C(=O)Nc2cccc3ccccc23)cc1`, with 16.2%; and `CC1(C)Cc2ccccc2C(=C(C#N)C#N)N1`, with 4.69%.
As for `CCOC(=O)c1ccc(NC(=O)c2cc3ccccc3o2)cc1`, the inhibition is 8.26%.
Then `O=C1N/C(=C\c2ccccc2)C(O)=C1C=NCc1ccccc1`, with 18.3%; and `O=C1N/C(=C/c2ccc(Br)cc2)C(O)=C1C=NCc1ccccc1`, with 4.99%.
Then `COC1=C(Nc2ccccc2)C(=O)c2ccccc2C1=O`, with -28.6%; and `COC1=C(Nc2ccc(C)cc2)C(=O)c2ccccc2C1=O`, with 3.75%; and `Cc1ccc(-c2nc(CS(=O)CC(=O)NCCN3CCOCC3)c(C)o2)cc1` (configuration not stated), with -1.85%.
Regarding `CC(=O)Cc1nsc(Nc2ccc(F)cc2)n1`, the inhibition was 5.39%.
Turning to `CCOc1ccc(NC(=O)CN(C)CC(=O)Nc2ccc(Br)cc2F)cc1OCC`, the inhibition was 2.33%.
The result for `COC(=O)CCCC1=CC2=CC(=O)C(C)(OC(=O)c3ccc(Cl)nc3)C(=O)C2=CO1` (configuration not stated) reads 23.8%; that for `Cc1ccc(NC(=S)NNc2ccc([N+](=O)[O-])cc2S(=O)(=O)Nc2ccccc2C(=O)O)cc1C`, 31.6%.
The result for `O=C(O)c1ccccc1Nc1ccc(OC(F)F)cc1` reads 10.8%.
Then `CCN(CC)S(=O)(=O)c1ccc(/C=C/C(=O)OCC(=O)Nc2ccc(S(N)(=O)=O)cc2)cc1`, with 0.26%; and `CC(=O)NC1=NN(c2ccccc2)C(=O)C1`, with 13.1%.
Consider `O=C(COc1ccc(Cl)cc1)NC1=NN(c2ccccc2)C(=O)C1`, for which the inhibition is 18.7%.
The result for `COc1ccc(-c2nc3cc(C)ccn3c2NC(=O)c2ccccc2OC)cc1` reads 9.33%; that for `COc1ccc(NC(=O)CSCC(=O)NCCc2ccccn2)cc1`, 0.35%.
Consider `CNCCc1ccccn1`, for which the inhibition is 13.3%.
With `COCCN1Cc2cccc(C(=O)Nc3cccnc3)c2C1=O`, the inhibition was 1.93%.
For `COc1cccc(CC(=O)OCC(=O)N(C)CC(=O)Nc2ccc(Cl)c(C(F)(F)F)c2)c1`, the inhibition was 5.39%.
Turning to `CCOc1ccccc1N(CC(=O)NC1CCCCC1)C(=O)CCC(=O)Nc1cc(C)ccn1`, the inhibition is -4.71%.
Then `Brc1ccc(-c2csc(NNC3=NCCCCC3)n2)cc1`, with 21.1%; and `c1ccc(-c2csc(NC3=NCCCCC3)n2)cc1`, with -1.35%.
The result for `O=C1NC(=O)/C(=C/c2ccc(N3CCOCC3)o2)N1` reads 35.9%.
Then `COC(=O)CN1C(=O)S/C(=C/c2ccc(N3CCCCC3)o2)C1=O`, with 22.2%; and `CCOC(=O)CN1C(=O)S/C(=C/c2ccc(N3CCCCC3)o2)C1=O`, with -40.7%; and `O=C1NC(=O)/C(=C\c2ccc(N3CCOCC3)o2)N1`, with 12.2%.
`COc1ccc(-c2cn(Cc3ccc(C(N)=O)cc3)c(CCN)n2)cc1`: the inhibition is 15.2%.
The result for `CCc1ccc(N2CC(C(=O)Nc3cc(C)on3)CC2=O)cc1` (configuration not stated) reads 7.18%; that for `COc1ccc(S(=O)(=O)N2CCc3cc4c(cc3C2C)OCCCO4)cc1` (configuration not stated), -0.77%; that for `O=C(/C=C/c1cccc([N+](=O)[O-])c1)NCC1CCCO1` (configuration not stated), 1.2%.
For the molecule `CCNc1c(NC(=O)C2CCC(C)CC2)c(=O)oc2ccccc12` (configuration not stated), the inhibition was 7.89%.
